According to PubChem BioAssay (Tox21):
Values joined by “and” are separate entries in the source; they are usually repeats but may differ in a detail not shown here. Equal values may be shown once. Results filed as inconclusive are left out. A number with no mark means an inactive call. Active and inactive are the calls of the source. Calls follow the shape of the dose curve; as a rule, active = well fitted activation curve with a large enough effect in the repeat runs; inconclusive = weak or mixed curves; inactive = no such curve, though single readings can be large or run the other way.

molecular target: Nuclear receptor subfamily 1 group I member 2 (Homo sapiens) (UniProt O75469); experiment: Human pregnane X receptor (PXR) small molecule agonists, qHTS assay (AID 1346982); details: PXR-Luc HepG2, CYP3A4 luciferase reporter, 24 h; series mostly up to 92.4 µM; activation: at the top concentration; also: nearly all actives have a fitted effect of over 35% in size
Sequence (O75469 whole entry, looked up): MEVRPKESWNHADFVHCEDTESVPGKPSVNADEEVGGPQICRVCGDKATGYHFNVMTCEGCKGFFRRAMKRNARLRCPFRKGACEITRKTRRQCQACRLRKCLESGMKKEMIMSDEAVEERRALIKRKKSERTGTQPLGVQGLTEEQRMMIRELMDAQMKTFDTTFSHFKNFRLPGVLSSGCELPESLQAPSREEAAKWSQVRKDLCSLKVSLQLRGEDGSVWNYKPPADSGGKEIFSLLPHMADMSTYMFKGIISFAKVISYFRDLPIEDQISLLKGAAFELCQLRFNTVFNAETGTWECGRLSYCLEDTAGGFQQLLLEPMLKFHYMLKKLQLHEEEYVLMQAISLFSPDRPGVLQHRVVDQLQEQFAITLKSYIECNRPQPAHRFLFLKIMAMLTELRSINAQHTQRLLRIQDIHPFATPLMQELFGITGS
Text: National Center for Advancing Translational Sciences [NCATS]
NIH Chemical Genomics Center [NCGC]
U.S. Environmental Protection Agency [EPA]
National Institutes of Environmental Health Sciences [NIEHS]
National Toxicology Program [NTP]
The human pregnane X receptor (hPXR) regulates the expression of several drug metabolizing enzymes and induction of these proteins is a major mechanism for developing drug resistance in cancer. One such key enzyme catalyzing the drug metabolism is cytochrome P450 3A4 (CYP3A4). Changes in CYP3A4 expression affect drug metabolism, thereby reducing the therapeutic efficacy and altering toxicological response to a drug and which finally causes adverse drug interaction. To screen Tox21 libraries for compounds that activate hPXR-mediated CYP3A4 gene expression, PXR-Luc HepG2 cells were used.
PXR-Luc HepG2 cells were dispensed at 2,000 per well in 5uL of assay medium containing 5% charcoal-stripped FBS into white solid bottom 1536-well plates (Corning Life Sciences, Corning, NY) using a Multidrop Combi (Thermo Scientific, Waltham, MA) dispenser. The assay plates were incubated at 37 C and 5% CO2 for 5hr, and then 23nL of compounds dissolved in DMSO and positive control were transferred using a Pintool station (Wako, San Diego, CA). The assay plates were incubated at 37C and 5% CO2 for 24hr. For luciferase read, 4uL of ONE-Glo reagent (Promega Corporation, Madison, WI) was added to each well of the assay plates using Flying Reagent Dispenser (FRD, Aurora Discovery, San Diego, CA) and incubated the assay plates at room temperature for 30min. The luminescence signal was quantified using a ViewLux plate reader (Perkin Elmer, Shelton, CT).
% is scaled to controls: 0 for no effect and ±100 for the full control effect; potency is read from the fitted curve at half-maximal effect.

| SMILES | activation | Potency |
| --- | --- | --- |
| C1C[C@@H]2[C@H]3CC[C@H](C3)[C@@H]2C1 | -11.2% |  |
| c1ccc(C[n+]2cccc3ccccc32)cc1 | 20.5% |  |
| CCCC(C(=O)OCCN(CC)CC)(c1ccccc1)c1ccccc1 |  | 10.6 µM (active) |
| OCCOCC#CCOCCO | 12.2% |  |
| CCOC(=O)c1ccc(O)c(O)c1 | 6.43% [at 42.5 µM] |  |
| C[C@H]1c2cccc(O)c2C(O)=C2C(=O)[C@]3(O)C(O)=C(C(N)=O)C(=O)[C@@H](N(C)C)[C@@H]3[C@@H](O)[C@@H]21 | -20.8% [at 42.5 µM] |  |
| C=C1C[C@@]23CC[C@H]4[C@@](C)(CCC[C@@]4(C)C(=O)O[C@@H]4O[C@H](CO)[C@@H](O)[C@H](O)[C@H]4O)[C@@H]2CC[C@]1(O[C@@H]1O[C@H](CO)[C@@H](O)[C@H](O[C@@H]2O[C@H](CO)[C@@H](O)[C@H](O)[C@H]2O)[C@H]1O[C@@H]1O[C@H](CO)[C@@H](O)[C@H](O)[C@H]1O)C3 | 0.746% |  |
| O=C(OCC(O)CO)c1ccccc1Nc1ccnc2cc(Cl)ccc12 (stereo not given) |  | 11.9 µM (active) |
| CCCCN(CCCC)C(C(N)=O)c1ccc(OC)cc1 (stereo not given) |  | 11.9 µM (active) |
| CN1CCCC(CC2c3ccccc3Sc3ccccc32)C1 (stereo not given) | -11.3% [at 42.5 µM] |  |
| O=c1cc(-c2ccccc2)oc2ccc3ccccc3c12 |  | 2.43 µM (active) |
| NC1[C@H]2CN(c3nc4c(cc3F)c(=O)c(C(=O)O)cn4-c3ccc(F)cc3F)C[C@@H]12 (stereo not given in full) |  | 26.6 µM (active) |
| O=C(O)CCCCCCCCCCCBr | 15.4% |  |
| Cc1cc(C)cc(N)c1 |  | 61.9 µM (active) |
| C=CC(=O)[O-].C=CC(=O)[O-].[Zn+2] | -10.2% |  |
| CCn1cc(C(=O)O)c(=O)c2cc(F)c(N3CCNCC3)cc21 | -6.98% [at 42.5 µM] |  |
| c1ccc2sc(SN(C3CCCCC3)C3CCCCC3)nc2c1 |  | 17 µM (active) |
| CC(C)(O)c1ccc(CNC(=O)c2cccnc2Oc2ccc3nonc3c2)cc1 | 21.6% |  |
| CC1(CN2CCC(n3c(=O)[nH]c4ccccc43)CC2)OCc2ccccc2-n2cccc21 (stereo not given) |  | 29.8 µM (active) |
| CCCCC(CC)COP(=O)(O)O (stereo not given) | 8.81% |  |

| SMILES | activation | Potency |
| --- | --- | --- |
| CC(C)=CCC/C(C)=C/CC/C(C)=C/C(=O)OCC(=O)[C@@]1(O)CC[C@H]2[C@@H]3CCC4=CC(=O)C=C[C@]4(C)[C@H]3[C@@H](O)C[C@@]21C |  | 1.88 µM (active) |
| C[C@H]1C[C@H](O)c2ccsc2S1(=O)=O | 3.5% [at 42.5 µM] |  |
| CC1(C)S[C@@H]2[C@H](NC(=O)C(c3ccccc3)S(=O)(=O)O)C(=O)N2[C@H]1C(=O)O (stereo not given in full) | -13.8% [at 42.5 µM] |  |
| CN1CCCN=C1COC(=O)C(O)(c1ccccc1)C1CCCCC1 (stereo not given) | 2.04% [at 42.5 µM] |  |
| CCOC(=O)c1ccc(OCCN2C[C@H](O)[C@@H](O)[C@H](O)[C@H]2CO)cc1 | -2.05% [at 42.5 µM] |  |
| COC(=O)C1=C(C)NC(C)=C(C(=O)O[C@@H]2CCCN(Cc3ccccc3)C2)[C@@H]1c1cccc([N+](=O)[O-])c1 |  | 2.11 µM (active) |
| CC(CO)CO | -1.96% |  |
| C(=C\c1ccccc1)/c1ccccc1 | 33.7% |  |
| Nc1nc2ccc([N+](=O)[O-])cc2s1 |  | 30.6 µM (active) |
| CCC1CO1 (stereo not given) | 14.2% |  |
| CCCC(=O)C(=O)O | 7.45% |  |
| CC1CC(C)C(=O)C1=O (stereo not given) | 7.17% |  |
| C=CC(=O)OCC1CC2CC1C1CCC(COC(=O)C=C)C21 (stereo not given) |  | 34.4 µM (active) |
| CCCCCCCCCI | -4.82% |  |
| CN1C(=O)N(c2ccccc2Br)Cc2cnc(Nc3ccc4c(c3)OCC(CO)O4)nc21 (stereo not given) |  | 0.0154 µM (active) |
| CN1C(C(=O)Nc2ccccn2)=C(O)c2sccc2S1(=O)=O | 11.2% [at 42.5 µM] |  |
| C[C@@H]1CC(=O)NN=C1c1ccc(NN=C(C#N)C#N)cc1 |  | 11.9 µM (active) and 21.1 µM (active) |
| CCOc1ccc(Cc2nccc3cc(OCC)c(OCC)cc23)cc1OCC |  | 3.35 µM (active) |
| CCC(C)(C)OC | 0.329% |  |
| Cc1ccc(Cl)c(Nc2ccccc2C(=O)O)c1Cl | -0.183% [at 42.5 µM] |  |
